# In ChEMBL document CHEMBL1961873, “Compounds: GSK PKIS; Assays: Nanosyn kinase panel” (2012):
# How the values were obtained:
# [1] = target: Sphingosine kinase 1 (Homo sapiens) (UniProt Q9NYA1); details: at 1 µM;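 further: mean SPHK1 inhibition value reported from the GSK PKIS kinase panel screen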
# [2] = target: T1, Sphingosine kinase 2 (Homo sapiens) (UniProt Q9NRA0); details: at 0.1 µM
# T1 sequence (whole entry): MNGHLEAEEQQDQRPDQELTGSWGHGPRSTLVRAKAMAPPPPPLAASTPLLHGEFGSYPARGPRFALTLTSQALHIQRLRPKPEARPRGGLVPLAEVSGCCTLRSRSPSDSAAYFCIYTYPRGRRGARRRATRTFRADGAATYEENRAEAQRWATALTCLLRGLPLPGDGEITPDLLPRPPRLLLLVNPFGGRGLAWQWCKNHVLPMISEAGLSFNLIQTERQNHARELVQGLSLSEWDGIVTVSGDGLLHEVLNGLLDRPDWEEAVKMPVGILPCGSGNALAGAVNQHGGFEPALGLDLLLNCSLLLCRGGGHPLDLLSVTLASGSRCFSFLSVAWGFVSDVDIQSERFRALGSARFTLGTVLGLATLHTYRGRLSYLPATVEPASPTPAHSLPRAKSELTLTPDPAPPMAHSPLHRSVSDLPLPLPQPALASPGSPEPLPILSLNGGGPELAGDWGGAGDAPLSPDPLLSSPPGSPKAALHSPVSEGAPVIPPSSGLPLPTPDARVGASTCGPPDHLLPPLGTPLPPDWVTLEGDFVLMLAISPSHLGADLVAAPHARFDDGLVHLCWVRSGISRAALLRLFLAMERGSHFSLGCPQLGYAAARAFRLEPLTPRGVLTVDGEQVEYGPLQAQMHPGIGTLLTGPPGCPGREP
# [3] = target: T1, Sphingosine kinase 2 (Homo sapiens); details: at 1 µM
# [4] = target: Casein kinase II subunit alpha (Homo sapiens) (UniProt P68400); details: at 0.1 µM
# Casein kinase II subunit alpha (Homo sapiens), sequence (P68400 whole entry, looked up): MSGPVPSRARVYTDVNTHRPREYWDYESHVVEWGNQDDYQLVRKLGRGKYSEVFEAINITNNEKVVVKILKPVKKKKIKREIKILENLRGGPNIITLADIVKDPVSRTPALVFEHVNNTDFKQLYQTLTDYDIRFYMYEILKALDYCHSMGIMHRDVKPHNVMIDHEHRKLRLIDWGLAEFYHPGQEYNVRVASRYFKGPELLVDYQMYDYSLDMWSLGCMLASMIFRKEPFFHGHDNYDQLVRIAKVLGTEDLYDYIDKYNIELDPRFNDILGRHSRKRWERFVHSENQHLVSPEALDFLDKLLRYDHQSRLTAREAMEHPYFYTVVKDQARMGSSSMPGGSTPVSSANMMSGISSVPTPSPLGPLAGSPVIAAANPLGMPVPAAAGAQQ
# [5] = target: Casein kinase II subunit alpha (Homo sapiens) (UniProt P68400); details: at 1 µM
# [6] = target: T2, Inhibitor of nuclear factor kappa-B kinase subunit alpha (Homo sapiens) (UniProt O15111); details: at 0.1 µM
# T2 sequence (whole entry): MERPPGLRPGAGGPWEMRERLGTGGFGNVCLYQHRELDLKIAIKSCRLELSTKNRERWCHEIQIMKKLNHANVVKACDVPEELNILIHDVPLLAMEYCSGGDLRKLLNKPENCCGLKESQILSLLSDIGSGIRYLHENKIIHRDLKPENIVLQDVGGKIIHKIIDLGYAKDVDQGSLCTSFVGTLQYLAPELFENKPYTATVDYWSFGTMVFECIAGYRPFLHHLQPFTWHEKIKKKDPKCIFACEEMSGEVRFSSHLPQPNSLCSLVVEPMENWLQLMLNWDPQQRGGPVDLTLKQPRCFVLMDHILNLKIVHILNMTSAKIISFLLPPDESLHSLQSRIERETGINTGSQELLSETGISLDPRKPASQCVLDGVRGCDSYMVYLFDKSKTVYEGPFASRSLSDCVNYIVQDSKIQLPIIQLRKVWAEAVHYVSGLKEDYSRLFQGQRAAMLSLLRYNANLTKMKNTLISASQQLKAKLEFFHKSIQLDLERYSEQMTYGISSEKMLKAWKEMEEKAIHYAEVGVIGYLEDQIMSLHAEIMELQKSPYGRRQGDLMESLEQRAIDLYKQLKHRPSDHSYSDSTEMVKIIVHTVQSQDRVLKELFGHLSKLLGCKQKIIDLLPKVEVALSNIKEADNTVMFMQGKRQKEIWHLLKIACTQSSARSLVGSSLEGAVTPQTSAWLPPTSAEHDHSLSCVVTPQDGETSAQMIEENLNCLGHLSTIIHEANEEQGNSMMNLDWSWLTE
# [7] = target: T2, Inhibitor of nuclear factor kappa-B kinase subunit alpha (Homo sapiens); details: at 1 µM
# [8] = target: T3, Inhibitor of nuclear factor kappa-B kinase subunit beta (Homo sapiens) (UniProt O14920); details: at 0.1 µM
# T3 sequence (whole entry): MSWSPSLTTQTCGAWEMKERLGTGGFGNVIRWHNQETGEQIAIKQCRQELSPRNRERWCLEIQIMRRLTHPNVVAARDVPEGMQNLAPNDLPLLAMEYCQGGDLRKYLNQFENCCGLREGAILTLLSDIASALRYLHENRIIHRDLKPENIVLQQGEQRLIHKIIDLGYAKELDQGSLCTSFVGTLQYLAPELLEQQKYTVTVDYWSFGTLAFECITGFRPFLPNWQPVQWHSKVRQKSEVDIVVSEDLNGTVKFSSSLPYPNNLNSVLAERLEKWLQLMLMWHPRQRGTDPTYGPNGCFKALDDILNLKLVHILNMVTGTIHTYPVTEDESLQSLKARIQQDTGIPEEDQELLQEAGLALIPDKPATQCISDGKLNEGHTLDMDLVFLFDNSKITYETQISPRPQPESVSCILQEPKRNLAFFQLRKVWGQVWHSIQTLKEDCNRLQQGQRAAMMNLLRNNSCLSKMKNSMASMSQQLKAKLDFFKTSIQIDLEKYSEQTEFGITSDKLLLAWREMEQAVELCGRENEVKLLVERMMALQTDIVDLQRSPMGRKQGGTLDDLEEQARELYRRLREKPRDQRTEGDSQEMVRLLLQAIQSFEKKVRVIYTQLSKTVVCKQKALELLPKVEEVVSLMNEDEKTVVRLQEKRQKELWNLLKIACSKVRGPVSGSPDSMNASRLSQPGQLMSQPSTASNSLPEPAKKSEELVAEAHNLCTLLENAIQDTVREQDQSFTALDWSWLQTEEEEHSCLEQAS
# [9] = target: T3, Inhibitor of nuclear factor kappa-B kinase subunit beta (Homo sapiens); details: at 1 µM
# [10] = target: T4, Inhibitor of nuclear factor kappa-B kinase subunit epsilon (Homo sapiens) (UniProt Q14164); details: at 0.1 µM
# T4 sequence (whole entry): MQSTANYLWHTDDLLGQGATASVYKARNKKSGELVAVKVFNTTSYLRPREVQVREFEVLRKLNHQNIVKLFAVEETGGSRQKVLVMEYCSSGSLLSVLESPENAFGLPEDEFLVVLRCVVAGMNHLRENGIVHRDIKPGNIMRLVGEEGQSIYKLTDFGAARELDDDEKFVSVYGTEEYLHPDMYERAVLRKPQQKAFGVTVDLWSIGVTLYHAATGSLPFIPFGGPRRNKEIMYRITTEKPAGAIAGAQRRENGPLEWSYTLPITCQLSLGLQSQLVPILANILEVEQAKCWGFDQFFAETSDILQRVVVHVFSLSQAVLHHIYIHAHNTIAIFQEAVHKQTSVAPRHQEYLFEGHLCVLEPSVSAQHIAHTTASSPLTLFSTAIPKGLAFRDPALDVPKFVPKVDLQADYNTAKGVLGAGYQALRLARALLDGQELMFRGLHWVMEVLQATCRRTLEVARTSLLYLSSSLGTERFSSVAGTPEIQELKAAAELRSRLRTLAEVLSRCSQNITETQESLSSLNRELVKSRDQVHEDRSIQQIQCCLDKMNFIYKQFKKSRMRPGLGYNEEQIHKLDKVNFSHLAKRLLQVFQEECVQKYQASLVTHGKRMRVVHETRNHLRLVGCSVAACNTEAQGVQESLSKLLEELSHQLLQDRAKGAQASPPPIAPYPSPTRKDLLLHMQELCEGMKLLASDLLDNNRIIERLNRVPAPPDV
# [11] = target: T4, Inhibitor of nuclear factor kappa-B kinase subunit epsilon (Homo sapiens); details: at 1 µM
# [12] = target: T5, Serine/threonine-protein kinase Nek1 (Homo sapiens) (UniProt Q96PY6); details: at 0.1 µM
# T5 sequence (whole entry): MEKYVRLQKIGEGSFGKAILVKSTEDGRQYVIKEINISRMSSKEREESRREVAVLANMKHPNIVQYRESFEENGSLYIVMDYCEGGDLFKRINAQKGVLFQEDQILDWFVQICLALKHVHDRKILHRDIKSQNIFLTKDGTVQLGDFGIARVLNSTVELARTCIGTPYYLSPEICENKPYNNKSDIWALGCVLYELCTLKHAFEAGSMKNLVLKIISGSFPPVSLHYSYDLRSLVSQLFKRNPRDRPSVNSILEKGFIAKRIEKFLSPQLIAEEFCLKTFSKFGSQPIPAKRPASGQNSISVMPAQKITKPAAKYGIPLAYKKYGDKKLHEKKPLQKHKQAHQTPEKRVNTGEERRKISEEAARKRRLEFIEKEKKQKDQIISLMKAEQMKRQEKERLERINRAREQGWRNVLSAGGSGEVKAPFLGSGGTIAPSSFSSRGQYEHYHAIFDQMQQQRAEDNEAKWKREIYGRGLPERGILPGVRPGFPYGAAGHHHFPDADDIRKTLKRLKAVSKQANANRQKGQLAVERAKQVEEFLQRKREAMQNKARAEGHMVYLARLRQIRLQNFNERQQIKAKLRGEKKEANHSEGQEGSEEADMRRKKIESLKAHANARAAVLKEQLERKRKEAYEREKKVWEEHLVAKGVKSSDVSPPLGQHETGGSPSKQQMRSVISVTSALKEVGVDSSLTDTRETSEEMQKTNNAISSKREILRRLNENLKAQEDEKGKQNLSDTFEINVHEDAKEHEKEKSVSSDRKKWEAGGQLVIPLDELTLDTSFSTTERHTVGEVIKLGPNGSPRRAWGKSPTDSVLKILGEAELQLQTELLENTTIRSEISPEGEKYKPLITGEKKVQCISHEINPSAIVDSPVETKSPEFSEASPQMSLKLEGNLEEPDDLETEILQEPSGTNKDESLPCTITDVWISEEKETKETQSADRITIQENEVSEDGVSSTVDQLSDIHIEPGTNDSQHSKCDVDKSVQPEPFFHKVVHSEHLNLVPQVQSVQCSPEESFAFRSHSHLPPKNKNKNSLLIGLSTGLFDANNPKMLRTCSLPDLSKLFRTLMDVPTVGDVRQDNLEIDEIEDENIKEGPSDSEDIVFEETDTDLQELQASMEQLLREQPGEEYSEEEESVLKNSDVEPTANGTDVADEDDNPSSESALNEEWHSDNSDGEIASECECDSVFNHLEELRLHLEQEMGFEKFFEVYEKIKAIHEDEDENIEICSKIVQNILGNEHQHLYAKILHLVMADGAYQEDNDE
# [13] = target: T5, Serine/threonine-protein kinase Nek1 (Homo sapiens); details: at 1 µM
# [14] = target: T6, Serine/threonine-protein kinase Nek2 (Homo sapiens) (UniProt P51955); details: at 0.1 µM
# T6 sequence (whole entry): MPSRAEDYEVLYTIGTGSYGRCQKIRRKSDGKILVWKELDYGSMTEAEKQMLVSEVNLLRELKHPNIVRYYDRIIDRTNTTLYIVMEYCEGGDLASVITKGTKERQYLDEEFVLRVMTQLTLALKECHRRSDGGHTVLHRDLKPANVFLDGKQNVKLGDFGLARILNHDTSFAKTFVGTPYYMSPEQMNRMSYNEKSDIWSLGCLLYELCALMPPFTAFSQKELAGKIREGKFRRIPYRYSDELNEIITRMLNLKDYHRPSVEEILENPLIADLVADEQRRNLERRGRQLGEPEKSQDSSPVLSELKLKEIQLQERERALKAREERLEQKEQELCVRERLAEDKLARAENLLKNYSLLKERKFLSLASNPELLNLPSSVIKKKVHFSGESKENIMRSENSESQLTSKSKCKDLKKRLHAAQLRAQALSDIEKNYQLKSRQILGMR
# [15] = target: T6, Serine/threonine-protein kinase Nek2 (Homo sapiens); details: at 1 µM
# [16] = target: Serine/threonine-protein kinase Nek6 (Homo sapiens) (UniProt Q9HC98); details: at 0.1 µM
# Serine/threonine-protein kinase Nek6 (Homo sapiens), sequence (Q9HC98 whole entry): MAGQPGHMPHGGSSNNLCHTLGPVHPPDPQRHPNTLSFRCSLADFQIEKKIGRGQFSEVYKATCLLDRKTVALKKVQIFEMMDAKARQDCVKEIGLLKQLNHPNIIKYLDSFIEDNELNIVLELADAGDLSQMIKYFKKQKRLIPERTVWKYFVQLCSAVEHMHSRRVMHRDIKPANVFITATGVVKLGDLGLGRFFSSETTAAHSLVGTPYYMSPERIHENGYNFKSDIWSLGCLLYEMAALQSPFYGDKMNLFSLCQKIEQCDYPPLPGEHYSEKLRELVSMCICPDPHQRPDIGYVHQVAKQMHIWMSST
# [17] = target: Serine/threonine-protein kinase Nek6 (Homo sapiens) (UniProt Q9HC98); details: at 1 µM
# [18] = target: Serine/threonine-protein kinase Nek7 (Homo sapiens) (UniProt Q8TDX7); details: at 0.1 µM
# Serine/threonine-protein kinase Nek7 (Homo sapiens), sequence (Q8TDX7 whole entry, looked up): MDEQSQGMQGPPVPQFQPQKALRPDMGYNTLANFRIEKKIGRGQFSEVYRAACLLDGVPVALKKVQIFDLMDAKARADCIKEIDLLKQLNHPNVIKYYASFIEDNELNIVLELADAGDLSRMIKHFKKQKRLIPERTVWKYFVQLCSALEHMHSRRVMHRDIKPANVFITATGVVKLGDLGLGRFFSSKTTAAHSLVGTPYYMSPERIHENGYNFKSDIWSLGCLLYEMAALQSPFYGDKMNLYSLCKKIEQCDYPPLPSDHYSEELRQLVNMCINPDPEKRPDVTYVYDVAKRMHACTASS
# [19] = target: Serine/threonine-protein kinase Nek7 (Homo sapiens) (UniProt Q8TDX7); details: at 1 µM
# [20] = target: T7, Serine/threonine-protein kinase Nek9 (Homo sapiens) (UniProt Q8TD19); details: at 0.1 µM;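 further: reported value is the mean percent inhibition of NEK9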
# T7 sequence (whole entry): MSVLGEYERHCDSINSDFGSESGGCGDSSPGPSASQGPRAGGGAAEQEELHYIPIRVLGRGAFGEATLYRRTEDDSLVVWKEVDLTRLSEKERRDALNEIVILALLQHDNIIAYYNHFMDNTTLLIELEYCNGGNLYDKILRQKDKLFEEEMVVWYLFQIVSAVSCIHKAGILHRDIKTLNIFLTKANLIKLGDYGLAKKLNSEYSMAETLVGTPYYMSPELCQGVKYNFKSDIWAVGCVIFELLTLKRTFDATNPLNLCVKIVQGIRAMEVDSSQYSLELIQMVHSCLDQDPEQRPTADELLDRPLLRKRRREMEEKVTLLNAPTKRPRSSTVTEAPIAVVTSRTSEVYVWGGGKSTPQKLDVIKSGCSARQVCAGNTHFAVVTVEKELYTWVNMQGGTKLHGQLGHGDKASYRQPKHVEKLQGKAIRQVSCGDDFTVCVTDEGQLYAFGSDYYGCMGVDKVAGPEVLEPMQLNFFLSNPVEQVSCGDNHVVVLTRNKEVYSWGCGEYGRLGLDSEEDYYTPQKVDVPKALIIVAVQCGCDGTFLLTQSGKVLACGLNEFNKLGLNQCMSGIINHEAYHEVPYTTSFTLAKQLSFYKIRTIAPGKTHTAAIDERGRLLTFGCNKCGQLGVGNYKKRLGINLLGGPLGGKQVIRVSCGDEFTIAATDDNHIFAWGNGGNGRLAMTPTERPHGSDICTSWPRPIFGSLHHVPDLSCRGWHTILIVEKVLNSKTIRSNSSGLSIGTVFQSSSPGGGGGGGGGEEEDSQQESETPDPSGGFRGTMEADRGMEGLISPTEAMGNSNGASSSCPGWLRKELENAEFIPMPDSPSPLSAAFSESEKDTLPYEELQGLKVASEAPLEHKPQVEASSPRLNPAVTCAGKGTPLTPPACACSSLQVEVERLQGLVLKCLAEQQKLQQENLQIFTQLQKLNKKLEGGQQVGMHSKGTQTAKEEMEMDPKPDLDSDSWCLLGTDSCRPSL
# Sphingosine kinase 1 (Homo sapiens), sequence (Q9NYA1 whole entry): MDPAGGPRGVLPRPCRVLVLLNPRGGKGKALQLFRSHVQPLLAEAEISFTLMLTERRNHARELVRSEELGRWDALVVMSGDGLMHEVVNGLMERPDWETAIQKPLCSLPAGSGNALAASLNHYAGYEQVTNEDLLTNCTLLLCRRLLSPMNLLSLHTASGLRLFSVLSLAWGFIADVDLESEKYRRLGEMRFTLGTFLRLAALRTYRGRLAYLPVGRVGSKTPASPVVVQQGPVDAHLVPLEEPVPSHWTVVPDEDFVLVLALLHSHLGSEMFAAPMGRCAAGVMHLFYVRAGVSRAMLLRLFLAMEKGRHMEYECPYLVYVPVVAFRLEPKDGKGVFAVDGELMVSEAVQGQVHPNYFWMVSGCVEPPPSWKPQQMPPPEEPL
Structure (SMILES),inhibition [1],inhibition [2],inhibition [3],inhibition [4],inhibition [5],inhibition [6],inhibition [7],inhibition [8],inhibition [9],inhibition [10],inhibition [11],inhibition [12],inhibition [13],inhibition [14],inhibition [15],inhibition [16],inhibition [17],inhibition [18],inhibition [19],inhibition [20]
COc1cc2ncn(-c3cc(O[C@H](C)c4ccccc4Cl)c(C(N)=O)s3)c2cc1OC,-3.88%,0.33%,-2.47%,5.76%,19.5%,6.13%,9.16%,3.99%,6.57%,8.51%,6.91%,29.8%,67.8%,12.1%,48.8%,2.67%,4.93%,3.58%,4.26%,62%
Cc1cc(O)cc(C)c1/C=C/c1cncc(-c2nn[nH]n2)c1,-1.54%,1.53%,-0.11%,2.01%,6.14%,4.82%,4%,5.96%,4.65%,5.04%,4.14%,3.13%,3.26%,5.36%,4.88%,1.26%,1.3%,4.96%,4.04%,4.65%
